# Only some compounds are listed: those with a hit (about 12% of all), similar ones and a draw of the others.
# G9a inh – blocks human histone lysine methyltransferase G9a. Q96KQ7. G9a H3K9 monomethylation, AlphaScreen, 2 h. Potency, µM (highest dose often 102 µM), for inactives: top-dose activity, negative = inhibition, usual class: inhibitors. 350,000 tested, 8.8% active. AID 504332; also: % is scaled to controls: 0 for no effect and ±100 for the full control effect; nearly all actives have a fitted effect of over 75% in size
#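 G9a (20 nM) was preincubated 15 min with compound, then reacted 2 h at room temperature with 500 nM biotin-H3K9 peptide and 20 µM SAM. Monomethyl-H3K9 detected by AlphaScreen using anti-H3K9me1 antibody.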
# JMJD2A Tudor inh – inhibitors of human JMJD2A Tudor domain | Potency, µM (doses to about 114 µM), for inactives: at the highest dose activity change, negative = inhibition, actives largely listed as inhibitors | AlphaScreen JMJD2A-Tudor / H3K4me3 peptide binding | O75164 | 390,000 tested, 4.4% active; also: % is scaled to controls: 0 for no effect and ±100 for the full control effect; nearly all actives have a fitted effect of over 50% in size
# Sfp inh – Sfp phosphopantetheinyl transferase inhibition. Biochemical Sfp PPTase activity, qHTS. Potency, µM, for inactives: largest response in the series, negative = inhibition, usual class: inhibitors. 310,000 tested, 3.5% active. AID 1490;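 also: the enzyme is Sfp with the accession as filed and its product quenches rhodamine fluorescence; 0% = enzyme reaction without inhibitor and -100% = no enzyme wells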
#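 Reaction rates are the 30-min fluorescence difference (ex 525, em 598 nm) in wells containing 15 nM Sfp, 5 uM rhodamine-CoA and 12.5 uM BHQ-2-YbbR at pH 7.6 with 10 mM MgCl2.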
# HP1b chromo inh – HP1-beta chromodomain-methylated histone interaction inhibition. Potency, µM (titrated, usually from 114 µM), inactives show top-dose activity change, negative = inhibition, hits mostly inhibitors. AID 540317. 390,000 tested, 0.56% active. P83916. AlphaScreen HP1-beta / biotin-H3K9me3 peptide binding; also: nearly all actives have a fitted effect of over 70% in size
#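 AlphaScreen: HP1-beta (50 nM) preformed 30 min with biotin-H3(1-18)K9me3 peptide (50 nM) in PBS pH 7.4, 0.01% Tween-20. Compound added for 30 min at RT, then streptavidin donor/nickel chelate acceptor beads (10 ug/mL) for 30 min.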
# PLK1 PBD block – inhibitors of human PLK1 polo-box domain binding | Plk1 PBD binding of FITC phosphopeptide, fluorescence polarization | Potency, µM, inactives show max response, negative = inhibition, hits mostly inhibitors | 360,000 tested, 2.8% active; also: series mostly up to about 57 µM; % is scaled to controls: 0 for no effect and ±100 for the full control effect; nearly all actives have a fitted effect of over 65% in size
# Target sequence (P53350 whole entry, looked up, the tested form may be a part): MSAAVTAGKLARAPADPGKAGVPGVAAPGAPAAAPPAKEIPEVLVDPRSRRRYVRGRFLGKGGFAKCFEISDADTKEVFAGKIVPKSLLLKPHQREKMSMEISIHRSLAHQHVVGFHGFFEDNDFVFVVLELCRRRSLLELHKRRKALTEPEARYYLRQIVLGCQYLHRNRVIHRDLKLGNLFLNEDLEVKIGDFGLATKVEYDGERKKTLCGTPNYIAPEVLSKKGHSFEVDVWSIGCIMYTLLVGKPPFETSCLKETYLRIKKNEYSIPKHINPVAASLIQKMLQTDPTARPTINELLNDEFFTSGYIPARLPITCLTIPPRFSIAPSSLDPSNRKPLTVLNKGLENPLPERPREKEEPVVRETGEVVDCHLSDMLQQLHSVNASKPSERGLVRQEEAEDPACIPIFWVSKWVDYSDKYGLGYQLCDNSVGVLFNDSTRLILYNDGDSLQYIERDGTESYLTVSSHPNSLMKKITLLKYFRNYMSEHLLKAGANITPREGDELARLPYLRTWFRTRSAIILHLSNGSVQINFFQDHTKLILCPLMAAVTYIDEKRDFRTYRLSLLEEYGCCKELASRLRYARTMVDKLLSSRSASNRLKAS
# BAZ2B block – inhibitors of human BAZ2B bromodomain; Q9UIF8; AlphaScreen BAZ2B-H3K14Ac peptide displacement; Potency, µM (titrated, usually from 114 µM), inactives show at the highest dose activity change, negative = inhibition, usual class: inhibitors; 360,000 tested, 4.4% active; AID 504333; also: % is scaled to controls: 0 for no effect and ±100 for the full control effect; nearly all actives have a fitted effect of over 60% in size
#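 BAZ2B 50 nM plus b-H3(5-23)K14Ac 50 nM, PBS pH 7.4/0.01% Tween-20, 30 min RT; compound added (max 110 uM), 30 min RT; streptavidin donor/Ni-chelate acceptor beads 10 ug/mL final, 20 min dark; AlphaScreen read.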
# * marks the source's active call; other numbers are inactive results; ? = inconclusive; / = no result shown; [ ] = remark or other dose. Calls follow the shape of the dose curve; as a rule, active = well fitted curve in the direction sought with a large enough effect; inconclusive = small, poorly fitted or top-dose-only effect, or another doubt; inactive = no such curve, though single readings can be large; an effect the other way counts as inactive or inconclusive. Potency is read from the fitted curve at half-maximal effect.
SMILES,G9a inh,JMJD2A Tudor inh,Sfp inh,HP1b chromo inh,PLK1 PBD block,BAZ2B block
N[C@H](CS)C(=O)O,-0.5%[59 µM],/,31.6µM*,/,/,/
COc1ccc(OS(=O)(=O)c2c(C)noc2C)cc1,42.7%,18.9%,21.8%,44.1%,-3.1%,7.0%
Cc1ccc(-n2nnnc2SCC(=O)N2CCN(C(=O)c3ccco3)CC2)c(C)c1,9.8%[59 µM],-7.1%,21.9%,11.4%,-6.6%,8.4%
Cc1ccc(CCNC(=O)C2CC(=O)N(CCc3ccc(C)cc3)C2)cc1 (centres undefined),-1.5%[59 µM],-21.7%,/,11.3%,/,2.4%
C[N+]1(C)CC(O)[C@H](C(=O)[O-])C1 (some centres undefined),/,/,15.1%,/,/,/
CCCC(=O)N1CCCC(c2cc(C(=O)NCc3cccnc3)no2)C1 (centres undefined),/,/,/,/,-10.2%,/
COc1ccc(N(CC(=O)N2CCOCC2)S(C)(=O)=O)cc1,/,-3.4%,5.4%,19.7%,-12.3%,-1.0%
Nc1c(S(=O)(=O)c2cccs2)c2nc3ccccc3nc2n1/N=C/c1cccc(O)c1,13.0%[59 µM],-30.1%[11.4 µM],5.3%,-5.2%,23.8µM*,/
Cc1cc(Cl)cc(Cl)c1OCCOCCN(C)C,11.2µM*,6.31µM*,-20.5%,?,1.8%,?
CCCCOc1cccc(C(=O)Nc2sc3c(c2C(=O)OCC)CCCC3)c1,23.1%[59 µM],11.4%,/,88.5%,/,19.5%
Clc1ccc(CN2CCC(Cc3ccccc3)CC2)cc1,4.47µM*,20µM*,?,?,-14.0%,31.6µM*
CC1CC2(C)Oc3ccccc3C3OCC1(COC(=O)Nc1ccccc1)C(C)C32 (centres undefined),/,/,4.3%,/,/,/
CCn1c(=S)[nH]c2cc(C(=O)O)ccc21,44.7µM*,/,?,/,/,-11.8%
CCOC(=O)Cc1csc(NC(=O)NC2(C(F)(F)F)Oc3ccc(Cl)cc3O2)n1 (centres undefined),25.1µM*,?,56.2µM*,6.8%,16.8µM*,-7.4%
Cc1c(-c2ccc(Cl)cc2)c(=O)oc2c(CN3CCOCC3)c(O)ccc12,6.7%[59 µM],15.9%,/,37.3%[57 µM],/,29.8%
CCOC(=O)c1ccc(NC(=O)COc2ccccc2CNCCc2ccccc2)cc1,-50.5%,-30.3%,50.1µM*,10.7%,-2.7%,14.8%
O=C(CN1C(=O)C2CC=CCC2C1=O)Nc1ccc(Br)cc1 (centres undefined),-0.4%,-13.1%,17.1%,19.7%,-5.4%,-0.3%
Cc1nn(Cc2ccc(F)cc2)c2sc(C(=O)Nc3ccc(N4CCOCC4)cc3N3CCOCC3)cc12,11.2µM*,?,5.0%,?,-3.7%,39.8µM*
COc1cc(/C=C2\SC(=O)N(c3ccccc3Cl)C2=O)cc([N+](=O)[O-])c1O,11.2µM*,35.5µM*,-22.1%,?,?,25.1µM*
CC1=NN(CCC#N)C(=O)/C1=C/c1ccc(N(C)C)cc1,?,-23.4%,3.9%,?,-0.9%,/
Cc1c(Cl)cccc1-n1c(SCC(=O)N2CCC(C(=O)O)CC2)nc2ccccc2c1=O,-6.8%,-2.5%,1.2%,31.9%,1.4%,0.3%
O=C(c1cccc(F)c1)N1CCC[C@@]2(CCN(C(c3ccccc3)c3ccccc3)C2)C1,9.6%[12.7 µM],/,3.2%,/,/,/
COc1ccc(CNC(=O)c2nc(S(=O)(=O)Cc3ccccc3)ncc2Cl)cc1,?,-1.2%,-22.7%,27.0%,23.8µM*,-37.3%
O=C(NCc1csc(-c2ccccc2)n1)c1ccco1,6.0%[59 µM],0.0%,-29.3%,10.9%,-4.7%,1.9%
O=C(CN1CCN(Cc2ccc(F)cc2Cl)C1=O)NCCc1ccccc1,?,-29.7%,-9.5%,25.6%,1.7%,11.8%
SMILES,G9a inh,JMJD2A Tudor inh,Sfp inh,HP1b chromo inh,PLK1 PBD block,BAZ2B block
COc1ccc(/C=C2\SC(=S)N(C(C(=O)O)c3ccccc3)C2=O)c(OC)c1 (centres undefined),50.1µM*,-32.7%,70.8µM*,6.9%,?,?
Cc1nc(NC2CCCCC2)c2nc(-c3ccccc3)n(CCCN3CCCCC3C)c2n1 (centres undefined),/,/,15.9%,/,/,/
CCOc1ccc(-c2n[nH]c(=S)c3ccccc23)cc1,-5.5%,-15.2%,3.4%,57.9%,-29.2%,-4.1%
CSC1=NC(=O)/C(=C\c2cccc3ccccc23)S1,-23.1%,?,-13.2%,-17.2%,-26.9%,39.8µM*
CC(=O)NC(c1cccs1)c1cc([N+](=O)[O-])c2cccnc2c1O (centres undefined),7.94µM*,35.5µM*,1µM*,10.1%,-12.9%,3.98µM*
CC(C)Oc1cccc(C(=O)Nc2ncn[nH]2)c1,/,-19.9%,-7.1%,54.3%,-14.3%,50.1µM*
COc1ccc(-n2nc(C(=O)NCCCN3CCOCC3)c3ccccc3c2=O)c(OC)c1,15.4%,56.2µM*,6.4%,9.4%,21.2µM*,-23.9%
CCOC(=O)/C(C)=N/NC(=O)c1cccc([N+](=O)[O-])c1,2.8%,3.0%,-14.8%,20.2%,1.5%,-9.1%
COCc1nnc(NC(=O)C2CC(=O)N(C3CCCC3)C2)s1 (centres undefined),28.2µM*,-6.2%,?,-10.3%,?,-0.5%
CN1C(=O)C2(c3ccccc31)N(C)CC(c1ccccn1)C21SC(=S)N(Cc2ccco2)C1=O (centres undefined),/,28.2µM*,-3.6%,?,-2.7%,22.4µM*
CCCn1c(=O)[nH]c2ccccc21,-16.5%,-9.0%,-0.9%,13.0%,-2.1%,16.2%
CCc1c(C(=O)NC(C)C2CCCO2)csc1C (centres undefined),/,-17.9%,10.1%,27.4%,2.9%,1.6%
Cc1ccc(-n2ncc3c(NCCC4=CCCCC4)ncnc32)cc1C,-35.3%[59 µM],9.2%,/,28.0%,/,3.2%
COc1ccc(-n2c(=O)c(CCc3ccccc3)nc3cnc(N4CCNCC4)nc32)cc1,1.0%[12.7 µM],/,?,/,/,/
COc1cc([N+](=O)[O-])ccc1NC(=S)Nc1cc(C(=O)OC(C)C)cc(C(=O)OC(C)C)c1,-1.6%[59 µM],?,21.4%,?,-24.0%,-30.3%
C=CCSc1nnc(C)c(/C=C/Nc2ccc(Cl)cc2)n1,?,39.8µM*,-11.5%,-8.6%,?,-20.9%
C=CCN(c1ccc(C(=O)Nc2ccc(NC(C)=O)cc2)cc1)S(C)(=O)=O,-25.0%,14.1µM*,13.8%,-6.9%,21.2µM*,6.9%
COc1ccc(CCNC(=O)CSc2nc(=O)[nH]c3c2CCC3)cc1OC,11.4%,-14.8%,/,-2.2%,0.0%,-5.4%
CC(=O)N(c1cccc(C)c1)C1SC(=O)N(c2ccccc2)C1=O (centres undefined),4.3%,9.9%,-1.6%,43.9%,23.8µM*,8.8%
Cc1cc(C)n2nc(SCc3cc(=O)oc4cc(O)ccc34)nc2n1,?,/,-15.2%,/,/,50.1µM*
